This passage reports inhibition results from PubChem BioAssay AID493027 (The Scripps Research Institute Molecular Screening Center, 2011).

Screen size: about 2,000 compounds; about 45 (2%) were called active.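 Rule for the calls: active = inhibition above the screen-wide mean inhibition plus 3 SD (cut at about 44% in these data); inactive = the rest.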 What follows is part of a selection rich in actives, with near analogues and random picks from the rest.

Perilipin-1 (Homo sapiens) + 1-acylglycerol-3-phosphate O-acyltransferase ABHD5 (Homo sapiens), sequence (O60240 whole entry, looked up): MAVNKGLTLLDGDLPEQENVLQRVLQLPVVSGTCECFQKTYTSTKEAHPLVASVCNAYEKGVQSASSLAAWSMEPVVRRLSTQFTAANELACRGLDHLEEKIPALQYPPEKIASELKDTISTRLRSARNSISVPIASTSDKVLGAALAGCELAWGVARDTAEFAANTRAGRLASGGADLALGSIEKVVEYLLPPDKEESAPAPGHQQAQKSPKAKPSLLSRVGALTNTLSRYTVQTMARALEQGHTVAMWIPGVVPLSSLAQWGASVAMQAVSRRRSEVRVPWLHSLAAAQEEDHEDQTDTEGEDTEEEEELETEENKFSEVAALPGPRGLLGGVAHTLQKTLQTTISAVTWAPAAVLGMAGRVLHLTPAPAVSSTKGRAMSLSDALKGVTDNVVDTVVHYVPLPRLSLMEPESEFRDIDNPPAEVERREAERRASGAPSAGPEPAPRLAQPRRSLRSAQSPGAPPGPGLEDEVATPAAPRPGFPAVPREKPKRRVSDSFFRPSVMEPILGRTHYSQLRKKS
Perilipin-1 (Homo sapiens) + 1-acylglycerol-3-phosphate O-acyltransferase ABHD5 (Homo sapiens), sequence (Q8WTS1 whole entry, looked up): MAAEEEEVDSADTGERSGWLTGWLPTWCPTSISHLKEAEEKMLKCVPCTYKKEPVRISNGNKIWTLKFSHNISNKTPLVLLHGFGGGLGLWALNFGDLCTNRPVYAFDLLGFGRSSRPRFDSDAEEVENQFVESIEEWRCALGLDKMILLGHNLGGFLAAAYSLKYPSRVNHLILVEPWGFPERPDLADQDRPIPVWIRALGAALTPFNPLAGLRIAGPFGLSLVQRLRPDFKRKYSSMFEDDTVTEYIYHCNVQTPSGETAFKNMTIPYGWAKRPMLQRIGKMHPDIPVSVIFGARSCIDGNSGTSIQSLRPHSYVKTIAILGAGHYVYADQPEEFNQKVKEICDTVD

This assay has as its target Perilipin-1 (Homo sapiens) + 1-acylglycerol-3-phosphate O-acyltransferase ABHD5 (Homo sapiens) (UniProt O60240+Q8WTS1). Kind of assay: ABHD5-PLIN1 interaction inhibitors, pilot screen, cell lysate, split luciferase complementation, luminescence, NIH validation set (AID 493027).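 For inhibition: 0% = DMSO wells with the 100% control not disclosed.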 To be noted: split G. princeps luciferase complementation, 4 h; at 7.9 µM, hits give high values.
What is called inhibition is the drop in the measured response relative to a control, in per cent. Consider `CC(C)[N+]1(C)[C@@H]2CC[C@H]1CC(OC(=O)C(CO)c1ccccc1)C2` (stereo partly drawn), for which the inhibition is -5.55% (inactive).

In the case of `COc1cc2c(cc1OC)/C(=C/c1ccc(Cl)cc1)C(=O)OC2`, the inhibition was 27.4% (inactive).

Turning to `C=CCc1ccc(OCC(O)COc2ccc(CC=C)cc2OC)c(OC)c1`, the inhibition was -1.62% (inactive).

Regarding `O=C(O)CCSc1nc2ccccc2s1`, the inhibition is 0.7% (inactive).

For `O=C(Nc1ccc(Cl)cn1)Nc1ccccc1Cl`, the inhibition was -3.38% (inactive).

For `COc1ccc(C(=O)COc2ccc(F)cc2)c(O)c1`, the inhibition is -7.26% (inactive).

Consider `Cc1nc(C(=O)Nc2ccccc2Cl)cc2c1[nH]c1ccccc12`, for which the inhibition was -0.62% (inactive).

Take `COc1cc(C2C(C(C)=O)=C(O)C(=O)N2c2ccc(C)cc2)ccc1O` (stereo not drawn): the inhibition was -3.68% (inactive).

For `COc1cc(=O)n(C)c2ccccc12`, the inhibition is -0.74% (inactive).

As to `Cc1ccc2[nH]c3c(c2c1)CN(C)CC3`, the inhibition was -2.27% (inactive).

`O=P(c1ccccc1)(c1ccccc1)c1nc(-c2ccc(Cl)cc2)oc1N1CCOCC1`: the inhibition was 2.59% (inactive).

In the case of `COc1ccccc1C(=O)c1cc2ccc(O)cc2oc1=O`, the inhibition is 4.61% (inactive).

Turning to `CC1(C)CC(=O)c2cc(O)ccc2O1`, the inhibition was -2.35% (inactive).

Consider `COc1cc2c3c(c1)C(C)CC(C)(C)N3C(=O)C2=O` (stereo not drawn), for which the inhibition was 6.69% (inactive).

In the case of `O=C(NCc1ccccc1Cl)NC(=O)c1ccccc1`, the inhibition is -2.42% (inactive).

As to `CCN(CC)C(=O)c1ccc(O)c(OC)c1`, the inhibition is -1.24% (inactive).

Turning to `O=C(Nc1ccccc1)OCC1CCCN2CCCCC12` (stereo not drawn), the inhibition is -5.9% (inactive).

With `COc1cc(/C=C(\C#N)C(=O)N2CCc3ccccc32)ccc1O`, the inhibition was 42.5% (inactive).

With `O=C(O)c1cc(-c2ccccc2)nc2ccccc12`, the inhibition was -6.78% (inactive).

For the compound `CNS(=O)(=O)c1ccc(C)cc1`, the inhibition was -13.4% (inactive).

Consider `Cc1ccc2[nH]c3c(c2c1)CCNC3=O`, for which the inhibition is -4.86% (inactive).

In the case of `COc1cc(NC(=S)NN2CCN(C)CC2)cc(OC)c1OC`, the inhibition was -10% (inactive).

For the compound `CCOc1ccc2ccccc2c1CNc1nnnn1C`, the inhibition was -8.53% (inactive).

As to `CCCCC/C=C\C[C@H](O)/C=C/c1cccc(C[C@H](O)CCCCO)n1`, the inhibition is 57.6% (active).

Turning to `N#C/C(=C/c1ccccc1)C(=O)NCc1ccccc1`, the inhibition was 53.3% (active).

With `CCCCNC(=O)NS(=O)(=O)c1ccc(C)cc1`, the inhibition is -10.7% (inactive).

Turning to `Oc1[nH]c2ccccc2c1N=Nc1ccccc1`, the inhibition was -0.17% (inactive).

For `COc1ccc(C2=CC(=O)C=CC2=O)cc1`, the inhibition was 73.7% (active).

With `Cc1ccccc1C(=O)NNc1ncnc2c1cnn2C`, the inhibition was -10.4% (inactive).

As to `Cc1ccc(C2=NOC(=O)/C2=C\C=C\c2ccccc2)cc1`, the inhibition is 95.6% (active).

`O=C(/C=C/c1ccc2c(c1)OCO2)NCc1ccc(F)cc1`: the inhibition is -2.57% (inactive).

Regarding `COC(=O)c1cc(=O)c2ccc(OC)cc2o1`, the inhibition is -10.3% (inactive).

On to `COc1ccc(/C=C2\CCn3c2nc2cc(C(=O)O)ccc2c3=O)cc1OC`, for which the inhibition was -6.3% (inactive).

With `O=C(c1ccco1)N(CCC(c1ccccc1)c1ccco1)Cc1ccco1` (stereo not drawn), the inhibition is 56.6% (active).

Turning to `COc1cccc2c(=O)c3ccccc3oc12`, the inhibition is -14.7% (inactive).

As to `CC1(C)CC(CC(=O)Nc2nccs2)(c2ccccc2)CCO1` (stereo not drawn), the inhibition is -1.2% (inactive).

On to `OCCC1CN(Cc2nc(-c3ccccc3)cs2)CCN1Cc1ccc(F)cc1` (stereo not drawn), for which the inhibition was -1.6% (inactive).

With `O=c1c(-c2ccc3c(c2)OCCO3)coc2cc(OC3OC(CO)C(O)C(O)C3O)ccc12` (stereo not drawn), the inhibition was -4.41% (inactive).

On to `COc1cc(OC)c(C2C(C#N)=C(N)OC3=C2C(=O)CC(C)(C)C3)cc1OC` (stereo not drawn), for which the inhibition is -0.37% (inactive).

For the compound `N#C/C(=C\c1ccc(O)c(O)c1)C(=O)NCCCc1ccccc1`, the inhibition is 37.9% (inactive).

With `O=C(/C=C/c1ccc2c(c1)OCO2)c1ccccn1`, the inhibition is 51.3% (active).

With `COc1ccc(C(=O)OCc2cc3cccc(C)c3[nH]c2=O)cc1`, the inhibition is -1.47% (inactive).

`COc1ccccc1NC(=O)C12CCC(C)(C(=O)C1)C2(C)C` (stereo not drawn): the inhibition was -0.67% (inactive).

As for `O=C(/C=C/Sc1ccccc1)c1ccccc1`, the inhibition was 81.5% (active).

Consider `O=C(/C=C/c1ccccc1)NC(=O)c1ccccc1O`, for which the inhibition was 4.79% (inactive).

As to `S=C(NCc1ccccc1)NCc1cccc(CNC(=S)NCc2ccccc2)c1`, the inhibition is 4.65% (inactive).

With `CC(=O)N1CCN2C(=O)C1CCCC(=O)c1cc(C(C)C)ccc12` (stereo not drawn), the inhibition was 0.46% (inactive).

Take `CC1(C)c2ccccc2N2CC(=O)NC21/C=C/c1ccco1` (stereo not drawn): the inhibition is 47.4% (active).

Regarding `Cn1cc(/C=C/C(=O)c2ccccc2)c2ccccc21`, the inhibition was 13.9% (inactive).

Take `CSCCC(NC(=O)OC(C)(C)C)C(=O)Oc1ccc2c(=O)c(-c3ccc4c(c3)OCCO4)coc2c1` (stereo not drawn): the inhibition is 67.4% (active).

As to `COc1ccc(-c2nc(NC(C)=O)sc2-c2ccc(OC)cc2)cc1`, the inhibition is 11.4% (inactive).

Turning to `CC(=O)N[C@@H](CS)C(=O)O`, the inhibition was -18.8% (inactive).

For `Cc1nc(N)nc2c1CCCC2`, the inhibition is -5.16% (inactive).

Take `CC(C)(C)C(=O)NC(=S)Nc1sc2c(c1C(N)=O)CCC2`: the inhibition was 1.49% (inactive).

For the compound `COc1ccc(C(=O)N2c3cc4c(cc3C(C)=CC2(C)C)OCO4)cc1`, the inhibition was -4.62% (inactive).

As to `COc1ccc(NC(=O)C2CCCN2C(=O)OC(C)(C)C)cc1` (stereo not drawn), the inhibition was -11.3% (inactive).

`COc1cc2cc(C)nc(Cc3cccc4ccccc34)c2cc1OC`: the inhibition is 16.5% (inactive).

As for `COc1cc(/C=C/C(=O)CC(=O)/C=C/c2ccc(O)c(OC)c2)ccc1O`, the inhibition was 50.4% (active).

In the case of `Cc1ccc2c(c1)OC(=O)CC2c1ccccc1` (stereo not drawn), the inhibition is -5.39% (inactive).

Turning to `COc1ccc(C(=O)Nc2ccc(OC)c([N+](=O)[O-])c2)cc1Br`, the inhibition is 0.74% (inactive).

As for `COc1ccc(NC(=O)C2C(=O)N(CCO)C3(C)CC2c2ccccc2O3)cc1` (stereo not drawn), the inhibition is -10.9% (inactive).

Take `CC1(C)CC(C(CC(=O)N2CCCC2)Cc2ccccc2)CCO1` (stereo not drawn): the inhibition was -12.5% (inactive).

For `COc1ccc(-c2nc3c(=O)n(C)c(=O)[nH]c3n2CCc2ccccc2)cc1`, the inhibition was -1.13% (inactive).

With `COc1ccc(/C=C\C(=O)c2c(O)ccc3c(C)cc(=O)oc23)cc1OC`, the inhibition was 62.7% (active).

Take `Cn1cc(C2N3CC4(C)CN2CC(C)(C3)C4=O)c2ccccc21` (stereo not drawn): the inhibition was -7.09% (inactive).

In the case of `COc1cccc2cc(-c3ccccc3)c(=O)oc12`, the inhibition was -3.48% (inactive).

For `CC1(C)c2ccccc2N2CC(=O)N(CC(N)=O)C21C` (stereo not drawn), the inhibition is 4.18% (inactive).

As for `CC(C)CCC1(CCNC(C)c2cccs2)CCOC(C)(C)C1` (stereo not drawn), the inhibition was -4.9% (inactive).

For the compound `CC(CCc1ccccc1)NC(=O)/C=C/c1ccccc1` (stereo not drawn), the inhibition is 2.76% (inactive).

For the compound `c1ccc2c3c(c(CN4CCCCC4)cc2c1)COC3`, the inhibition was -4.68% (inactive).

On to `CS(=O)(=O)Nc1cccc(C(=O)CC2(O)C(=O)Nc3ccc(Br)cc32)c1` (stereo not drawn), for which the inhibition was -3.35% (inactive).

Turning to `CS(=O)(=O)Oc1ccc2c(c1)O/C(=C\C=C\c1ccccc1)C2=O`, the inhibition was 58.8% (active).

For `CC(C)C(=O)Nc1c(O)c2ccccc2[nH]c1=O`, the inhibition is -16.2% (inactive).

In the case of `CCN1C(=O)C(CC(=O)Nc2ccc(F)cc2)N(Cc2ccco2)C1=S` (stereo not drawn), the inhibition was 10.9% (inactive).

For `O=C(O)CCn1cnc2ccccc2c1=O`, the inhibition was 3.53% (inactive).

Regarding `COC(=O)C1=C(C)NC(C)=C(C(=O)OC)C1c1ccccc1[N+](=O)[O-]`, the inhibition result was “active”.

In the case of `CC(=O)c1c(C)c(C)c2n1CCn1c(C)ccc1-2`, the inhibition was 5.75% (inactive).

In the case of `O=c1c2ccccc2nnn1Cc1cccc2ccccc12`, the inhibition is 7.22% (inactive).

With `Cc1cccc(OCC(=O)Nc2ccc(C(=O)NCC(C)C)cc2)c1`, the inhibition was -6.6% (inactive).

`Cc1ccc(S(=O)(=O)N[C@@H](Cc2ccccc2)C(=O)CCl)cc1`: the inhibition is 82.3% (active).

Take `Cc1ccc2c(c1)C(O)(CC(=O)/C=C/C=C/c1ccccc1)C(=O)N2` (stereo not drawn): the inhibition was 16.4% (inactive).

Take `CCc1oc2ccccc2c1C(=O)c1cc(Br)c(O)c(Br)c1`: the inhibition was 57.3% (active).

As for `O=C1C(Cc2c[nH]c3ccccc23)NC(=S)N1Cc1ccccc1` (stereo not drawn), the inhibition is -4.43% (inactive).

Regarding `Cc1ccc(S(=O)(=O)N[C@@H](C)C(=O)N2CCC(C(=O)N3CCC[C@H]3C(=O)O)CC2)cc1`, the inhibition was -8.3% (inactive).

On to `CCCOc1ccc(-c2cc(C(=O)NCC3CCCO3)c3ccccc3n2)cc1` (stereo not drawn), for which the inhibition is -2.49% (inactive).

As to `O=C(O)/C=C/c1ccc(O)c(O)c1`, the inhibition is -2.22% (inactive).

Turning to `COc1ccc(C2C(C#N)=C(N)Oc3cc(C)[nH]c(=O)c32)c(OC)c1OC` (stereo not drawn), the inhibition is -14.5% (inactive).

For `CC(=O)/C=C/c1ccc(C)o1`, the inhibition was 18.2% (inactive).

With `COc1ccc(C(=O)/C=C/c2ccc(OC(=O)c3cc(OC)c(OC)c(OC)c3)cc2)cc1`, the inhibition is 26.9% (inactive).

For the compound `COc1ccc(Cc2nc(-c3ccc(Br)cc3)no2)cc1`, the inhibition is -12% (inactive).

On to `COc1ccc(/C=C2\CCc3ccccc3C2=O)c(OC)c1OC`, for which the inhibition was -0.86% (inactive).

With `C[C@]12CCC3C(CC=C4C[C@@H](O)CC[C@@]43C)C1CCC2[C@]1(C)CCC(=O)O1` (stereo partly drawn), the inhibition was 0.59% (inactive).

For `CC(=O)Nc1ccc(CN2CCN(C3CCCCC3)C(CCO)C2)cc1` (stereo not drawn), the inhibition was -3.02% (inactive).

Regarding `NS(=O)(=O)c1ccc(CNC(=O)c2cc(-c3ccccc3)nc3ccccc23)cc1`, the inhibition was 10.2% (inactive).

On to `COc1ccc(CN(CCC(c2ccccc2)c2ccc(OC(C)C)cc2)C(=O)CCl)cc1OC` (stereo not drawn), for which the inhibition was 64.4% (active).

`COc1ccc(C(=O)Oc2ccc3c(C)cc(=O)oc3c2C(C)=O)cc1`: the inhibition is 0.69% (inactive).

Take `N/C(=N\OS(=O)(=O)c1ccc2ccccc2c1)c1cccnc1`: the inhibition is 0.01% (inactive).

As to `O=C(Cc1ccccc1[N+](=O)[O-])NCCCN1CCOCC1`, the inhibition is -7.14% (inactive).
